The list is not random: actives were taken first. Their share in the collection is about 6.1%.
Cdc25B block = human M-phase inducer phosphatase 2 inhibition; P30305; 65,000 compounds, 0.1% hits; inhibition, %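 (compounds tested at 10 µM final in the well)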; recombinant Cdc25B, OMFP fluorescence Ex485/Em525; in the data active = inhibition above about 50%
Hsp90 block = displaces geldanamycin probe from tumor Hsp90; inhibition, % at 30 µM; NCI-N417 lysate Hsp90, Cy3B-geldanamycin FP displacement; 64,000 compounds, 0.35% hits; P07900; AID 429;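 active = inhibition above 50%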;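 note: 0% = tracer plus lysate wells and 100% = tracer alone without lysate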
M1 agonist = activates the M1 muscarinic receptor. CHO-M1 cells, Fluo-4 calcium fluorescence, agonist mode; active compounds read high. B-score at 10 µM. AID 626. 64,000 compounds, 3% hits;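 active = fluorescence rise, raw or as B-score row- and column-corrected plate score, outside the 99.7% band of its plate's samples, either direction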
MKP-1 inh = blocks human MKP-1 phosphatase activity. P28562. recombinant MKP-1, OMFP hydrolysis fluorescence. inhibition, %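 (compounds tested at a single concentration somewhere between 10 and 100 µM)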. 65,000 compounds, 0.15% hits. AID 374;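 active = inhibition above about 50%, limit read from the data; inconclusive = inhibition over screen mean plus 3 SD, below that limit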;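 note: 0% = DMSO max control wells and 100% = wells with enzyme stopped by NaOH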
MMP-13 inhibitor = inhibitors of human MMP13; inhibition, % at 4 µM; MMP-13 fTHP FRET cleavage, Mca fluorescence; 65,000 compounds, 0.07% hits; P45452;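 active = inhibition above the mean of compound-free control plate wells plus 3 SD, cut at about 14% in these data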;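 note: 0% = DMSO wells and 100% = wells with reference MMP-13 inhibitor after basal subtraction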
M1 antagonist = blocks the rat M1 muscarinic receptor response to acetylcholine | 64,000 compounds, 3.4% hits | CHO-M1 cells, Fluo-4 calcium, ACh EC80 antagonist mode; active compounds read low | B-score at 10 µM | AID 628;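 active = calcium fluorescence response, raw or row-and-column corrected B-score, differing from the plate sample mean either way at a set confidence level, mostly lower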
M1 ag confirm = confirmation of rat M1 muscarinic receptor agonists; shares compounds with M1 agonist; CHO-M1 cells, Fluo-4 calcium fluorescence, agonist mode; actives lie on both sides; fluorescence change (max-min) at 10 µM; 1,700 compounds, 19% hits; AID 1488;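 active = fluorescence change differs from the solvent-only DMSO control mean at a set confidence level in both duplicate runs; inconclusive = differs from solvent-only control mean in just one of two runs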;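 note: an EC20 dose of acetylcholine follows compound addition during the same imaging run; raw fluorescence intensity difference in instrument units with no normalization to controls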
M4 agonist ctr = rat M4 muscarinic agonism, M1 counter-screen | CHO M4/Gqi5 cells, Fluo-4 calcium fluorescence, agonist mode; actives lie on both sides | AID 1741 | shares compounds with M1 agonist | fluorescence change (max-min) at 10 µM | 1,700 compounds, 9% hits;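 active = fluorescence change differing from the plate's solvent-only control wells at 99.7% confidence in both duplicates, whether higher or lower; inconclusive = differs from solvent controls in only one of two duplicates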
Target sequence (P08485 whole entry, looked up): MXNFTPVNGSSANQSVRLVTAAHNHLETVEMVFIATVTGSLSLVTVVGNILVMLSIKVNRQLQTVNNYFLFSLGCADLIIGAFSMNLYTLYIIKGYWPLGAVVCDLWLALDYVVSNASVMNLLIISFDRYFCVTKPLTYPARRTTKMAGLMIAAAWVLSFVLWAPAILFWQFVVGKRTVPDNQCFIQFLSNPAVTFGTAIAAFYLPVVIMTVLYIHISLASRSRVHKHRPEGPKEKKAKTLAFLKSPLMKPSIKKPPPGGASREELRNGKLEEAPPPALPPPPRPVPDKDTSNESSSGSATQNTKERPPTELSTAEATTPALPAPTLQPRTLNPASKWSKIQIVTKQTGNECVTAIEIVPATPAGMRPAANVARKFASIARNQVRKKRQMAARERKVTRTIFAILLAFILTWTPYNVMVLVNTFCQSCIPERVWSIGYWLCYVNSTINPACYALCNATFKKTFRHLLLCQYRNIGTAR
* hit, by the source's call; i = inactive; ? = inconclusive; · = not tested or not shown.

SMILES	Cdc25B block	Hsp90 block	M1 agonist	MKP-1 inh	MMP-13 inhibitor	M1 antagonist	M1 ag confirm	M4 agonist ctr
CCOC(=O)C1=C(O)CSC1=Nc1ccc(Cl)cc1	1	-7	3.8*	-1	2	1.3	?	?
O=c1c2ccccc2c(/C=N/n2cnnc2)c(O)n1-c1ccccc1F	3	1	55*	22	-37	-0.12	350*	698*
CCn1c(COc2cccc(OC)c2)nnc1SCC(=O)Nc1cccc(OC)c1	-6	-1	3*	-13	2	-0.91	-22	-33
COc1ccc(CCN(Cc2cccs2)S(=O)(=O)c2ccc(-n3cnnn3)cc2)cc1OC	-20	-1	4.5*	16	-8	-0.32	?	-66*
Cc1nc2ccc(S(=O)(=O)NCC(=O)N3CCOCC3)cc2s1	-2	0	-0.66	-3	1	0.3	·	·
O=S(=O)(Nc1cnc2ccccc2c1)N1CCCCCC1	-8	-6	-2.5*	15	-7	-1.6	-13	-17
O=S(=O)(c1cccc(-c2nnc(-c3ccc(Br)cc3)o2)c1)N1CCCCCC1	1	·	1.2	8	·	-0.051	·	·
CCC(C)NC(=O)C1CCN(S(=O)(=O)N2CCCC2)CC1 (configuration not stated)	-10	-1	0.28	-6	1	-0.82	·	·
Cc1c(NC(=O)CSC2=C(C#N)C(c3ccccc3F)CC(=O)N2)c(=O)n(-c2ccccc2)n1C (configuration not stated)	-6	-4	3.4*	-20	-2	0.18	-27	?
CCCCc1cc(=O)oc2cc(C)c(CN3CCCC3)c(O)c12	-7	-10	-0.58	30	2	0.064	·	·
CCN(C(=O)CCN1C(=O)c2ccccc2C1=O)C1CCCCC1	-8	-6	0.4	-5	0	-0.077	·	·
N#Cc1nc(COc2ccc(F)cc2)oc1N1CCC(Cc2ccccc2)CC1	-5	-1	9.3*	-13	0	-0.46	16	-49
O=C(Nc1ccc(S(=O)(=O)N2CCOCC2)cc1)C1COc2ccccc2O1 (configuration not stated)	-12	·	8.7*	12	3	-0.85	?	-66*
CCOc1ncccc1C(=O)Nc1cccc(C(=O)Nc2cccc(S(=O)(=O)CCO)c2)c1	-13	-4	10*	6	-4	-0.58	-13	-20
Cc1cc(NS(=O)(=O)c2ccc(NC(=O)CCCOc3ccc(Cl)cc3)cc2)no1	4	-3	0.12	33	-1	0.5	·	·
O=S(=O)(Nc1nc2ccccc2nc1N1CCN(c2ccccn2)CC1)c1ccc(Cl)cc1	11	2	9.2*	35	1	-0.32	46	?
Cc1[nH]nc2c1C1(CCN(C(=O)c3ccccc3)CC1)C(C#N)=C(N)O2	-11	-1	23*	-4	-7	0.16	-12	-29
COc1ccccc1S(=O)(=O)Cc1ccc(C(=O)N2CCN(c3ccccc3)CC2)o1	-4	-3	1.9	23	-1	-0.9	·	·
O=C(O)CC1CCCC(c2ccccc2)C1=O (configuration not stated)	-7	0	-0.5	-7	4	-0.083	·	·
O=C(CSc1cccc[n+]1[O-])c1cc2ccccc2o1	-14	0	0.018	0	4	0.11	·	·
COCCCN1C(=O)C(=O)/C(=C(/O)c2ccccc2)C1c1ccc(N(C)C)cc1 (configuration not stated)	-4	-12	-0.013	-11	4	-0.063	·	·
O=C(O)CCNS(=O)(=O)c1ccc(Oc2ccccc2)cc1	-7	-9	-0.54	21	8	-0.0097	·	·
Cc1cc(C)cc(OCC(=O)Nc2cccc(-c3nnc(-c4ccco4)o3)c2)c1	-7	1	4.5*	4	-15	-0.73	-30*	-55
N=c1c(C(=O)NC2CCCC2)cc2c(=O)n3ccccc3nc2n1C1CCCC1	-5	-8	1.9	7	i	0.7	·	·
COc1ccc(C2C(CC(=O)O)=C(O)C(=O)N2c2ccccc2)cc1 (configuration not stated)	3	-9	-0.63	-1	0	0.32	·	·
SMILES	Cdc25B block	Hsp90 block	M1 agonist	MKP-1 inh	MMP-13 inhibitor	M1 antagonist	M1 ag confirm	M4 agonist ctr
Cc1nc2ccccn2c1/C(O)=C1\C(=O)C(=O)N(CCCn2ccnc2)C1c1ccncc1 (configuration not stated)	8	-4	0.02	-5	-1	0.23	·	·
COC(=O)CNc1c(-c2ccccn2)nc2ccc(Br)cn12	-7	·	5.1*	11	-2	0.5	27	-32
COc1ccc(NC(=O)N(Cc2cc3cc(OC)ccc3[nH]c2=O)CC2CCCO2)cc1 (configuration not stated)	0	-6	4*	28	-8	-0.44	?	-74*
N#Cc1nc(COc2ccccc2)oc1N1CCN(c2cccc(Cl)c2)CC1	-6	-2	4.1*	-8	-3	-0.0079	122*	?
COc1ccccc1C(=O)NCCn1cc(SCC(=O)Nc2cc(C)on2)c2ccccc21	-10	-10	0.7	9	-1	-0.11	·	·
CCOC(=O)Cc1nnc2c(Nc3ccccc3F)nc3nonc3n12	1	6	4.3*	5	0	-0.64	?	-54
COc1cc(/C=c2\s/c(=C(/C#N)C(=O)N3CCCC3)n(-c3ccccc3)c2=O)ccc1O	-5	-11	48*	31	8	-0.43	40	43
O=C(OCCCCN1C(=O)c2ccccc2C1=O)c1n[nH]c2ccccc12	-9	-5	-0.56	22	-3	-0.96	·	·
CCn1c(SCC(=O)c2cc(C)n(-c3ccc(C(=O)OC)cc3)c2C)nnc1-c1cccnc1	-15	-4	3.9*	18	-7	-2.1	-20*	?
Oc1c(/C=N/c2ncn[nH]2)ccc2ccccc12	-7	21	4.9*	-1	4	-0.045	22	?
COc1ccc(CN(C2CCCC2)S(=O)(=O)c2ccc(-n3cnnn3)c(OC)c2)cc1OC	-5	-1	1.6	32	2	-0.17	·	·
CN1C(=O)CSc2ccc(NC(=O)N3CCc4ccccc43)cc21	-6	-6	2.8*	34	-3	-0.66	-24	-48
COc1ccc(OC)c(NC(=O)C2CCCN(S(=O)(=O)c3cccc4cccnc34)C2)c1 (configuration not stated)	2	3	5*	15	-1	-1.7	-33*	-48
COc1ccc(C2CC(=O)C(C=NCCN3CCNCC3)=C(O)C2)cc1OC (configuration not stated)	-5	-2	-1.8	-1	4	-1	·	·
CCn1c(=N)c(C(=O)NC)cc2c(=O)n3cccc(C)c3nc21	-22	0	-1.6	19	i	-1.5	·	·

From PubChem
